Laboratory results: ChEMBL document CHEMBL4513216, “Probing the Open Global Health Chemical Diversity Library for Multistage-Active Starting Points for Next-Generation Antimalarials” (ACS Infect Dis, 2020)
The campaign covered roughly 68,000 compounds. About 2,700 (4%) showed an effect of 50% or more. This is one part of a sample in which strong results are shown more often than they occur.

Each compound was assayed on Plasmodium berghei (assay: Screen against P. berghei liver stage (PbLuc), transformed with Luciferase, at 2uM). Settings: tested at 2 uM.
Assay type: functional, HepG2
With `COc1cccc(N2CCN(C(=O)C(C)Oc3ccccc3)CC2=O)c1` (stereo unspecified) the INHIBITION was 24.28%.
`COC(=O)c1cccn1C1CCN(C(=O)c2c(C)noc2C)CC1` gave an INHIBITION of 39.92%.
`Cn1cc(CN2CCCC3(CCN(c4cccnc4)C3=O)C2)cn1` (stereo unspecified) gave an INHIBITION of -7.09%.
With `N[C@H]1CN(C(=O)c2ccc(Cl)cc2O)C[C@@H]1C1CC1` the INHIBITION was -6.83%.
Work on `O=C(NCc1cc[nH]n1)NCC(c1ccco1)N1CCCC1` (stereo unspecified) yielded an INHIBITION of -4.1%.
`CC(C)=CCC1(C(=O)O)CCCN(CCC(=O)NC2CC2)C1` (stereo unspecified) showed an INHIBITION of 9.43%.
In the case of `Cc1ccc(CC(=O)N2CCCC(c3cc(C(N)=O)[nH]n3)C2)cn1` (stereo unspecified), the INHIBITION is reported as 14.53%.
`c1cc2c(cc1CN1CCC(Cc3noc(C4CC4)n3)CC1)OCCO2` was tested, and the INHIBITION was 1.52%.
In the case of `O=C(c1cncc(NCC2COc3ccccc3C2)n1)N1CCCC1` (stereo unspecified), the INHIBITION is reported as 50.3%.
`CNC(=O)Cc1ccc(NC(=O)NCc2ncc(C)s2)cc1` was tested, and the INHIBITION was 38.67%.
For `CNC(=O)C1CN(c2ccnc(C)n2)CCN1Cc1ccccc1` (stereo unspecified), the INHIBITION was -10.89%.
`CN(C)CCC1CCCCN1Cc1cnc(-c2ccccn2)nc1` (stereo unspecified) gave an INHIBITION of 53.12%.
`CCN(CC)[C@@H]1CN(Cc2nccn2C)[C@@H]2CCCO[C@H]12` was tested, and the INHIBITION was -3.53%.
`CCN(C(=O)Nc1nccs1)C(C)c1cccc(O)c1` (stereo unspecified) showed an INHIBITION of -81.27%.
`O=S1(=O)COCCN1Cc1ccc(F)c(F)c1` was tested, and the INHIBITION was 22.52%.
In the case of `CN(C)C(=O)NCC(=O)N1CCCC2(CCC(=O)N(CC3CC3)C2)C1` (stereo unspecified), the INHIBITION is reported as 40.61%.
In the case of `COc1ccc(C)cc1Nc1nc2c(C)nn(C)c2c(=O)n1C`, the INHIBITION is reported as -103.52%.
Work on `CCN(CC)C(=O)COc1ccnc2cc(OC)ccc12` yielded an INHIBITION of 50.42%.
With `Cc1ccc(OCCN(C)S(=O)(=O)c2cnn(C)c2)cc1` the INHIBITION was 31.54%.
Compound `Cc1c(C2=NS(=O)(=O)N(C)C(C(=O)Nc3ccc(Br)cc3)=C2)cnn1C` has an INHIBITION of 22.84%.
For `CCS(=O)(=O)N1CCC2(CC(=O)N(c3ccccc3C)C2)C1` (stereo unspecified), the INHIBITION was 46.87%.
`NC(=O)CN1CCC(C(=O)NCCc2nc(-c3ccccc3)cs2)CC1` was tested, and the INHIBITION was -13.72%.
Work on `O=S(=O)(NCCCn1cncn1)c1ccc2c(c1)CCCC2` yielded an INHIBITION of -5.74%.
With `COCC1CN(C(=O)c2ccoc2)Cc2cnn(CC3CCOCC3)c21` (stereo unspecified) the INHIBITION was -14.61%.
`COc1ccc(C2SCC(=O)Nc3n[nH]cc32)c(OC)c1OC` (stereo unspecified) showed an INHIBITION of 2.66%.
For `Cc1cccc(C(=O)NCc2ccnc(N(C)C)c2)n1`, the INHIBITION was -11.1%.
In the case of `O=C(c1ccoc1)N1CCC2(C1)CN(c1ncccn1)C2`, the INHIBITION is reported as 25.43%.
`O=C(C1CCCCC1)N1CCC2(CCCN2CC2CC2)CC1` gave an INHIBITION of 24.15%.
`Cc1cc(C(F)(F)F)nn1C(C)C(=O)NN1CCN(C)CC1` (stereo unspecified) showed an INHIBITION of 32.88%.
For `COc1cc(C#N)ccc1OC12CCCN(CC1)C2` (stereo unspecified), the INHIBITION was 63.83%.
Compound `COc1cc(C(=O)N2CCCS2(=O)=O)ccc1OC(C)C` has an INHIBITION of 21.12%.
Work on `CCc1nc(CN(C)C2CCN(CCS(C)(=O)=O)C2)no1` (stereo unspecified) yielded an INHIBITION of 50.72%.
For `CNC(=O)[C@@H]1COC[C@H]2CN(C(=O)c3ccc(OC)cc3)C[C@H]21`, the INHIBITION was 51.36%.
`CN(CCOc1cccc(F)c1)Cc1nc2c(cnn2C)c(=O)[nH]1` was tested, and the INHIBITION was 47.87%.
For `CC(C)(C)c1n[nH]cc1CNC1CCC(C(F)(F)F)CC1` (stereo unspecified), the INHIBITION was 64.92%.
Work on `O=C1Nc2ccccc2CNC12CCN(CC1CC1)CC2` yielded an INHIBITION of 58.42%.
Work on `CN(CCCN1CCCC1)[C@@H]1c2ccccc2C2(CCNCC2)[C@H]1O` yielded an INHIBITION of 9.18%.
Work on `CNC(=O)CN1CC[C@H]2CN(C(=O)c3ccc(C)nc3)C[C@H]2C1` yielded an INHIBITION of 40.83%.
Work on `CC(C)C(=O)NC1COC2(CCN(C(=O)c3cccnc3)CC2)C1` (stereo unspecified) yielded an INHIBITION of 9.53%.
With `CC(C)(C)c1ncc(C(=O)NCCSc2ccccn2)c(O)n1` the INHIBITION was 68.02%.
`O=C(NC[C@H]1OC[C@@H]2CN(Cc3ccco3)CC[C@@H]21)c1cccnc1` was tested, and the INHIBITION was -36.8%.
`COCCN1CCc2cc(C(=O)NCC3CC3)c(NC(C)C)nc2CC1` gave an INHIBITION of 25.35%.
Compound `CCCN1CCC(Cc2noc(-c3cc4cccnc4nc3C)n2)CC1` has an INHIBITION of 38.91%.
For `CCN1C[C@H]2[C@@H](C1)N(C(=O)Cc1ccsc1)CC[C@H]2OC`, the INHIBITION was 48.52%.
`Cc1ncsc1CN1CCn2c(COCC3CC3)cnc2C1C` (stereo unspecified) gave an INHIBITION of -21.27%.
For `O=C1CC2(CCN(c3nncs3)C2)CN1c1ccc2c(c1)OCCO2` (stereo unspecified), the INHIBITION was 58.16%.
`Cc1nn(C)cc1-c1cc(C(F)(F)F)c2c(C)nn(CC(=O)O)c2n1` gave an INHIBITION of 15.91%.
Work on `COc1ccccc1CCNC(=O)N1CCCC(c2nncn2C)C1` (stereo unspecified) yielded an INHIBITION of 18.59%.
Work on `CC(C)COCCCNC(=O)c1cccnc1N1CCOCC1` yielded an INHIBITION of -32.12%.
`O=C(NCCN1CCCCC1)c1ccoc1` gave an INHIBITION of 6.12%.
`Cc1nccc(C(=O)NC(CN2CCCC2=O)c2ccccc2)n1` (stereo unspecified) gave an INHIBITION of -45.82%.
